Results reported in the supplement of paper PMC6555819.

How the values were obtained:
Experiment in all cases: PBM binding z-score (relative to random genomic background probes); higher = stronger binding; sequences stand for … in GC…GCGATTGACAGCGTAGAATGAAGG
[1] = system: PPARg:RXRa DBDmut IVT, anti-RXR (DBD mutation: RXRa K156A/R161A, NR concentration 270 nM, RXRa partner concentration 90 nM)
In short: (§1)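 Probes were double-stranded and carried 34-nt variable regions with direct-repeat seeds, single-nucleotide variants, half-site ablations and random human genomic background sequences, printed on custom Agilent 4×180K protein-binding microarrays. Arrays were incubated 1 h with ligand-free nuclear receptor dimers in PBS pH 7.4, 2% milk, 0.02% Triton X-100, 1 mM DTT, 0.2 mg/mL BSA and 0.4 mg/ml salmon testes DNA. Antibodies against each partner (one per run) detected binding, and scanned fluorescence was regression-normalized. Binding z-scores use the random background probes as reference.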

[2] = system: PPARg:RXRa IVT, anti-PPARg (NR concentration 270 nM, RXRa partner concentration 90 nM)
In short: as §1

[3] = system: PPARg DBDmut:RXRa IVT, anti-PPARg (DBD mutation: PPARg1 K132A/R137A, NR concentration 270 nM, RXRa partner concentration 90 nM)
In short: as §1

[4] = system: PPARg DBDmut IVT, anti-PPARg (DBD mutation: PPARg1 K132A/R137A, NR concentration 270 nM)
In short: as §1

[5] = system: PPARg homodimer (NR concentration 180 nM)
In short: as §1

[6] = system: PXR:RXRa (NR concentration 270 nM, RXRa partner concentration 90 nM)
In short: as §1

[7] = system: PXR homodimer (NR concentration 270 nM)
In short: as §1

[8] = system: RARa:RXR (NR concentration 270 nM, RXRa partner concentration 90 nM)
In short: as §1

[9] = system: RARa homodimer (NR concentration 270 nM)
In short: as §1

[10] = system: RARb:RXRa (NR concentration 270 nM, RXRa partner concentration 90 nM)
In short: as §1

[11] = system: RARb homodimer (NR concentration 270 nM)
In short: as §1

[12] = system: RARg:RXRa (NR concentration 270 nM, RXRa partner concentration 90 nM)
In short: as §1

[13] = system: RARg homodimer (NR concentration 270 nM)
In short: as §1

[14] = system: RXRa DBDmut IVT, anti-RXR (DBD mutation: RXRa K156A/R161A, NR concentration 90 nM)
In short: as §1

[15] = system: RXRa homodimer (NR concentration 180 nM)
In short: as §1

[16] = system: THRa:RXRa (NR concentration 90 nM, RXRa partner concentration 90 nM)
In short: as §1

[17] = system: THRa homodimer (NR concentration 90 nM)
In short: as §1

[18] = system: VDR homodimer (NR concentration 270 nM)
In short: as §1

Row | Sequence | PBM binding z-score [1] | PBM binding z-score [2] | PBM binding z-score [3] | PBM binding z-score [4] | PBM binding z-score [5] | PBM binding z-score [6] | PBM binding z-score [7] | PBM binding z-score [8] | PBM binding z-score [9] | PBM binding z-score [10] | PBM binding z-score [11] | PBM binding z-score [12] | PBM binding z-score [13] | PBM binding z-score [14] | PBM binding z-score [15] | PBM binding z-score [16] | PBM binding z-score [17] | PBM binding z-score [18]
1 | TCGAGTAGGTAAGGGGCATTCAGAATGGCGTCGA | 1.59 | 0.472 | -0.991 | -1.03 | 0.148 | -0.173 | -0.537 | -0.00481 | -0.369 | 0.496 | 0.551 | -0.117 | -0.0823 | -0.0222 | 0.0821 | -0.336 | -0.325 | 0.178
2 | CGAACGAGGGCATGAGATGATAGCAAATGCCGAT | 2.91 | 1.69 | 0.746 | -0.282 | 0.685 | 0.00253 | -0.206 | 0.422 | 0.183 | 1.79 | 0.674 | 1.28 | 1.64 | 1.82 | 0.882 | 0.979 | -0.224 | 0.831
3 | ATCGAAAGGACGAGGTGAGTATAGAGAAAGGGAA | 0.186 | 0.649 | 0.713 | 0.658 | 0.139 | -0.25 | 0.286 | 0.04 | 0.504 | 1.31 | 0.703 | 0.958 | 1.48 | -0.386 | 0.312 | 1.27 | 0.739 | 0.284
4 | CCGACTGGGGCAAGGTTACCATAACGCACAGCCA | 3.29 | 3.67 | -0.449 | -0.891 | 0.674 | 0.267 | -0.266 | 0.99 | 0.394 | 1.75 | 1.33 | 1.31 | 1.39 | -0.473 | 1.34 | 1.33 | 0.342 | -0.0373
5 | AGAATGAGGTTGAGATCAGGGAAACAGAATACAT | -0.749 | -0.0669 | 0.897 | 0.0775 | 0.146 | 0.154 | 0.387 | 0.681 | 0.16 | 0.263 | 0.193 | 0.514 | 0.477 | -0.1 | 0.612 | 1.35 | -0.0652 | 0.0379
6 | GGAACGAGGGCAAGTTGCTAGCAGAGTTTGATGG | 3.85 | 2.46 | -0.00966 | -0.739 | -0.336 | 0.59 | 0.303 | 0.0596 | -0.257 | 2.52 | 1.37 | 1.23 | 2.1 | 2.26 | 0.745 | 0.911 | -0.229 | 1.44
7 | TCTAGTTGGTCACCGAGGTCACACACGACGGGTA | 2.51 | 4.29 | 1.31 | 2.33 | 3.73 | 5.31 | 2.5 | 5.61 | 1.78 | 3.92 | 4.5 | 4.8 | 4.64 | 1.4 | 5.06 | 4.2 | 4.2 | 3.89
8 | ACTATTAGTTGACTTAGGTCAACCGATACGACGC | 0.95 | 1.72 | 1.38 | 1.44 | 2.81 | 2.2 | 1.29 | 2.59 | 1.55 | 2.73 | 3.31 | 2.8 | 2.9 | 1.07 | 2.17 | 3.47 | 2.98 | 1.41
9 | CCTTACGGGTCAACGTTATAGCACGGGTGGTACG | 2 | 3.53 | 0.108 | -0.133 | 1.79 | 3.18 | -0.188 | 3.99 | 0.25 | 4.13 | 3.19 | 4.85 | 4.64 | 0.494 | 5.03 | 2.36 | -0.182 | 0.692
10 | CCTTACGGGTCACTGACGGGTTATAGCATTTGGA | 2.64 | 3.56 | 0.267 | 0.298 | 3.14 | 3.66 | -0.038 | 4.82 | 0.976 | 4.04 | 3.38 | 5.58 | 4.49 | 1.51 | 5.1 | 2.74 | 0.301 | 0.822
11 | AGTCAAAGTTCAGGACGAGGTAAGGTAAAGCACG | -0.019 | 1.69 | 0.348 | -0.0383 | 2.01 | 2.5 | 1.18 | 2.42 | 1.06 | 4.4 | 3.46 | 4.56 | 4.61 | 3.11 | 3.09 | 3.72 | 2.26 | 2.09
12 | CCGACTGGGGCAGAAAGGTTACTATACCATCCGG | 2.21 | 1.68 | -0.665 | -1.26 | 0.373 | 0.533 | -0.207 | 1.18 | -0.156 | 1.53 | 1.91 | 1.26 | 1.23 | -0.158 | 1.3 | 0.534 | -0.377 | -0.181
13 | CCTCACGGGTCACTGACAGGTTATAGCATTTGGA | 1.77 | 2.15 | -0.537 | -0.176 | 1.89 | 3.33 | 0.0959 | 3.98 | 0.868 | 3.85 | 3.33 | 5.64 | 4.5 | 1.81 | 4.65 | 2.77 | 0.669 | 1.02
14 | ATCTCTTGGTAAAGATAGTTCAGTGAATGCAAAT | -0.0767 | 0.448 | 0.845 | 1.88 | 0.879 | 0.78 | 0.85 | 0.962 | 0.477 | 0.724 | 1.23 | 0.592 | 0.734 | 0.404 | 0.246 | 0.575 | 0.156 | 0.713
15 | ACTCCGAGGACAAAGGTCAGAGCTACGCCAGTGA | 1.44 | 4.05 | 0.71 | -0.0719 | 6.93 | 4.53 | 0.63 | 5.82 | 2.61 | 4.58 | 4.47 | 6.28 | 5.92 | 1.97 | 6.11 | 4.27 | 2.29 | 1.67
